About 2,000 (36%) of roughly 5,500 compounds were called active. About 18% were inconclusive and are not listed. Cut-off read from the data, not from the text of the source: active = normalized growth mostly below about 0.91 (no sharp cut-off); inconclusive = no clear call, values can overlap the other calls; inactive = mostly above about 0.92. Some of the results follow.
Assay: chemical genetic growth profiling, strain panel (AID 1159580);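 note: tested at 20 µM; growth read once vehicle control cultures reached saturation at 30 °C; 1 = growth at the plate median or of vehicle wells; lower values mean less growth of the strain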
Settings: growth OD

Measured: normalized growth

CC1(C)O[C@H]2[C@H](O)C[C@](O)(C(N)=O)C[C@H]2O1
inactive: S. cerevisiae deletion strains, locus YJR075W, strain HOC1, hits give low values 1.03 | S. cerevisiae deletion strains, locus YKL009W, strain mrt4, hits give low values 1.04 | S. cerevisiae deletion strains, locus YKL068W, hits give low values 1.01 | S. cerevisiae deletion strains, locus YKL085W, strain MDH1 (second series), hits give low values 1.03 | S. cerevisiae deletion strains, locus YKL085W, strain MDH1, hits give low values 1.03 | S. cerevisiae deletion strains, locus YKL160W, strain elf1, hits give low values 1 | S. cerevisiae deletion strains, locus YKL190W, strain CNB1, hits give low values 1.02 | S. cerevisiae deletion strains, locus YKR001C, strain vps1, hits give low values 1.06 | S. cerevisiae deletion strains, locus YKR026C, strain gcn3, hits give low values 1.01 | S. cerevisiae deletion strains, locus YKR091W, strain srl3, hits give low values 1.02 | S. cerevisiae deletion strains, locus YLL001W, strain dnm1, hits give low values 0.999 | S. cerevisiae deletion strains, locus YLL026W, hits give low values 1.01 | S. cerevisiae deletion strains, locus YLL041C, strain sdh2, hits give low values 1.02 | S. cerevisiae deletion strains, locus YLR027C, strain aat2, hits give low values 1.03 | S. cerevisiae deletion strains, locus YLR039C, strain RIC1, hits give low values 1.25 | S. cerevisiae deletion strains, locus YLR058C, strain SHM2, hits give low values 1.04 | S. cerevisiae deletion strains, locus YLR102C, strain apc9, hits give low values 1.01 | S. cerevisiae deletion strains, locus YLR113W, strain HOG1, hits give low values 1.02 | S. cerevisiae deletion strains, locus YLR221C, strain rsa3, hits give low values 1.02 | S. cerevisiae deletion strains, locus YLR258W, strain gsy2, hits give low values 1.01 | S. cerevisiae deletion strains, locus YLR262C, strain YPT6 (second series), hits give low values 1.08 | S. cerevisiae deletion strains, locus YLR268W, strain sec22, hits give low values 1.05 | S. cerevisiae deletion strains, locus YLR320W, strain mms22, hits give low values 1.03 | S. cerevisiae deletion strains, locus YLR330W, strain CHS5, hits give low values 1.02 | S. cerevisiae deletion strains, locus YLR342W, strain FKS1 (second series), hits give low values 1.03 | S. cerevisiae deletion strains, locus YLR342W, strain FKS1, hits give low values 1.01 | S. cerevisiae deletion strains, locus YLR357W, strain rsc2, hits give low values 1.01 | S. cerevisiae deletion strains, locus YLR370C, strain arc18, hits give low values 1.02 | S. cerevisiae deletion strains, locus YLR371W, strain rom2, hits give low values 1.05 | S. cerevisiae deletion strains, locus YLR384C, strain iki3, hits give low values 1.02 | S. cerevisiae deletion strains, locus YLR418C, strain cdc73, hits give low values 1.09 | S. cerevisiae deletion strains, locus YML016C, strain PPZ1, hits give low values 1.03 | S. cerevisiae deletion strains, locus YML032C, strain rad52, hits give low values 1.03 | S. cerevisiae deletion strains, locus YML120C, strain ndi1, hits give low values 1.01 | S. cerevisiae deletion strains, locus YML124C, strain tub3, hits give low values 1.02 | S. cerevisiae deletion strains, locus YMR058W, strain fet3, hits give low values 1.02 | S. cerevisiae deletion strains, locus YMR078C, strain ctf18, hits give low values 1.03 | S. cerevisiae deletion strains, locus YMR125W, strain sto1, hits give low values 1 | S. cerevisiae deletion strains, locus YMR129W, hits give low values 1.01 | S. cerevisiae deletion strains, locus YMR205C, strain PFK2, hits give low values 1.02 | S. cerevisiae deletion strains, locus YMR223W, strain ubp8, hits give low values 1.05 | S. cerevisiae deletion strains, locus YMR231W, strain pep5, hits give low values 1.01 | S. cerevisiae deletion strains, locus YMR307W, strain GAS1, hits give low values 1.27 | S. cerevisiae deletion strains, locus YNL067W, strain RPL9B, hits give low values 1.01 | S. cerevisiae deletion strains, locus YNL071W, strain lat1, hits give low values 1.03 | S. cerevisiae deletion strains, locus YNL153C, strain GIM3, hits give low values 1.05 | S. cerevisiae deletion strains, locus YNL183C, strain NPR1, hits give low values 0.945 | S. cerevisiae deletion strains, locus YNL209W, strain ssb2, hits give low values 1.02 | S. cerevisiae deletion strains, locus YNL233W, strain BNI4, hits give low values 1.07 | S. cerevisiae deletion strains, locus YNL248C, strain rpa49, hits give low values 1.01 | S. cerevisiae deletion strains, locus YNL250W, strain rad50, hits give low values 1.06 | S. cerevisiae deletion strains, locus YNL271C, strain bni1, hits give low values 1.04 | S. cerevisiae deletion strains, locus YNL298W, strain CLA4, hits give low values 1.02 | S. cerevisiae deletion strains, locus YNL307C, strain MCK1, hits give low values 1.03 | S. cerevisiae deletion strains, locus YNL322C, strain KRE1 (second series), hits give low values 1.01 | S. cerevisiae deletion strains, locus YNL322C, strain KRE1, hits give low values 1.02 | S. cerevisiae deletion strains, locus YNR049C, strain mso1, hits give low values 1.02 | S. cerevisiae deletion strains, locus YNR052C, strain pop2, hits give low values 1.03 | S. cerevisiae deletion strains, locus YOL012C, strain htz1 0.602 | S. cerevisiae deletion strains, locus YOL147C, strain pex11, hits give low values 1.01 | S. cerevisiae deletion strains, locus YOR001W, strain rrp6, hits give low values 1.04 | S. cerevisiae deletion strains, locus YOR061W, strain CKA2, hits give low values 1.03 | S. cerevisiae deletion strains, locus YOR069W, strain VPS5, hits give low values 1.02 | S. cerevisiae deletion strains, locus YOR070C, strain gyp1, hits give low values 1.01 | S. cerevisiae deletion strains, locus YOR080W, strain dia2, hits give low values 1.01 | S. cerevisiae deletion strains, locus YOR083W, strain WHI5, hits give low values 1.02 | S. cerevisiae deletion strains, locus YOR106W, strain vam3, hits give low values 1.01 | S. cerevisiae deletion strains, locus YOR136W, strain idh2, hits give low values 1.04 | S. cerevisiae deletion strains, locus YOR144C, strain elg1, hits give low values 1.01 | S. cerevisiae deletion strains, locus YOR184W, strain ser1, hits give low values 1.06 | S. cerevisiae deletion strains, locus YOR231W, strain MKK1, hits give low values 0.989 | S. cerevisiae deletion strains, locus YOR265W, strain rbl2, hits give low values 1.01 | S. cerevisiae deletion strains, locus YOR270C, strain vph1, hits give low values 1.06 | S. cerevisiae deletion strains, locus YOR290C, strain snf2, hits give low values 1.03 | S. cerevisiae deletion strains, locus YOR316C, strain cot1, hits give low values 1.02 | S. cerevisiae deletion strains, locus YPL051W, strain arl3, hits give low values 0.997 | S. cerevisiae deletion strains, locus YPL055C, strain LGE1, hits give low values 1.09 | S. cerevisiae deletion strains, locus YPL078C, strain atp4, hits give low values 1.01 | S. cerevisiae deletion strains, locus YPL106C, strain sse1, hits give low values 0.996 | S. cerevisiae deletion strains, locus YPL240C, strain hsp82, hits give low values 1.01 | S. cerevisiae deletion strains, locus YPL241C, strain CIN2, hits give low values 1.02 | S. cerevisiae deletion strains, locus YPL256C, strain CLN2, hits give low values 0.995 | S. cerevisiae deletion strains, locus YPR119W, strain clb2, hits give low values 1.03 | S. cerevisiae deletion strains, locus YPR141C, strain kar3, hits give low values 1.03 | S. cerevisiae deletion strains, locus YPR163C, strain tif3, hits give low values 1.04 | S. cerevisiae deletion strains, locus YPR167C, strain met16, hits give low values 1.04 | S. cerevisiae deletion strains, strain wtn01, hits give low values 1.03 | S. cerevisiae strains, strain wild type, hits give low values 1.06

— PubChem BioAssay AID1159580 (chemical genetic matrix, 2015)
